Screening data: PubChem BioAssay, National Center for Advancing Translational Sciences (NCATS)
RXFP1 ag: RXFP1 (human) receptor agonism; HEK293T-RXFP1 cAMP TR-FRET, 30 min; response scale: percent of porcine relaxin response, buffer zero; Potency, µM (series often up to 57.5 µM), inactives show top-dose activation, usual class: activators; 370,000 tested, 0.3% active; AID 2676; active means well fitted activation curve with a large enough effect; inconclusive means small, poorly fitted or top-dose-only effect; further: potency means the concentration at half of the fitted maximal effect; on the % scale 0 is the no-effect control and ±100 the full control effect; nearly all actives have a fitted effect of over 60% in size
Target sequence (Q9HBX9 whole entry, looked up): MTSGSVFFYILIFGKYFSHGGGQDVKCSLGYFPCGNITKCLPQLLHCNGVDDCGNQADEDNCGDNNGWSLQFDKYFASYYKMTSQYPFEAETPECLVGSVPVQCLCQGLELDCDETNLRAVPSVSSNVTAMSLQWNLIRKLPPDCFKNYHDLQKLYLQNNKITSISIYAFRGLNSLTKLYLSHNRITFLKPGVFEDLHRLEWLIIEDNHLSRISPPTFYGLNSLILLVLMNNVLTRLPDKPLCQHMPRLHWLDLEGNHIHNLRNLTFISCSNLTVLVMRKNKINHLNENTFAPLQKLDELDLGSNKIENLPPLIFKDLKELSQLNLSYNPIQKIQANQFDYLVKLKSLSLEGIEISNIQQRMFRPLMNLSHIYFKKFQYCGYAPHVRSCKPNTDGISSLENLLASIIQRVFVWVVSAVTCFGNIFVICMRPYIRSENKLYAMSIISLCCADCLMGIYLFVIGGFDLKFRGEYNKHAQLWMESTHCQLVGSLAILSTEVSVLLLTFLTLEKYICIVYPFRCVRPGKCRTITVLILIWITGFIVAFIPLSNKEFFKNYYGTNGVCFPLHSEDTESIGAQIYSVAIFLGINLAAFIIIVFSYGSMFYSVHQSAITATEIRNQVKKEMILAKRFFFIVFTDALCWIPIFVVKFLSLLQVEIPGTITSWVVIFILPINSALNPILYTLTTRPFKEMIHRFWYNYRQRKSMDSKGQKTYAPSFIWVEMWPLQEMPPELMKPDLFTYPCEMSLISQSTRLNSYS
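HEK293 cells stably expressing RXFP1, treated 30 min at 37C with compounds plus PDE4 inhibitor Ro 20174; cAMP measured by HTRF TR-FRET. Normalized to buffer and 29 nM porcine relaxin; EC50 by Hill fit.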
Giardia kill: kills Giardia lamblia; Giardia lamblia trophozoite viability; activity change, % at 7.66 µM, hits read low; 340,000 tested, 0.15% active; AID 540267; in the data active means activity change below about -80%; inconclusive means between about -30% and that limit;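 further: parasites exposed to compound for two days anaerobically before the ATP read; on the % scale 0 is the no-effect control and ±100 the full control effect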
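Compounds were tested on trophozoites seeded at 100 cells/well and held 48 hrs at 37 deg C anaerobically. An ATP-based luminescent kit measured the remaining live cells.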
Coupling enz: counter-screen for Giardia aldolase inhibitors: coupling enzyme system; coupling enzyme system counterscreen, AmpLite Red fluorescence; activity change, negative = inhibition, % at 58.2 µM, hits read low; 290,000 tested, 0.67% active; AID 2472; in the data active means activity change below about -30%; further: on the % scale 0 is the no-effect control and ±100 the full control effect
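Final compound at 57.5 uM, incubated 10 min at RT with coupling enzyme reagent (glyceraldehyde-3-phosphate), then 20 min with substrate and AmpLite Red detection. Fluorescence read at 525/598 nm; tests interference with the coupling assay, not aldolase inhibition.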
RXFP1 antag: antagonists of human relaxin receptor RXFP1; HEK293-RXFP1, relaxin-stimulated cAMP HTRF, 30 min; stronger effect = lower value; 350,000 tested, 0.59% active; activity change, negative = inhibition, % at 57.5 µM; Q9HBX9; AID 1259400;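 active means activity change of -60% or lower, but not beyond a set lower limit; inconclusive means change between -60% and -40%, or beyond the set limit; inactive means change above -40%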; further: on the % scale 0 is the no-effect control and ±100 the full control effect
gsp agonist: gsp mutant agonism. gsp mutant cells, cAMP HTRF, 30 min. Potency, µM (doses to about 76.9 µM), for the others: at the highest dose activation (cAMP increase), hits mostly activators. 340,000 tested, 0.13% active; active means well fitted activation curve with a large enough effect; inconclusive means small, poorly fitted or top-dose-only effect, or another doubt; inactive means no such curve, though single readings can be large or run the other way; cell line not stated here;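 further: phosphodiesterase inhibitor Ro 20-1724 added with compounds to block cAMP breakdown; potency means the concentration at half of the fitted maximal effect; nearly all actives have a fitted effect of over 60% in size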
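Cells in DMEM/10% FBS with G418 were pretreated with compounds in DMSO plus […] (300 uM stock) for 30 min at 37C. cAMP was measured by HTRF (cAMP-d2 plus anti-cAMP antibody-K) after 30 min at room temperature.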
gsp antagonist: antagonizes gsp, the McCune-Albright syndrome mutation. gsp-mutant cells, cAMP HTRF, 30 min. Potency, µM (doses to about 76.9 µM), for inactives: at the highest dose activity change, negative = inhibition, usual class: inhibitors. 340,000 tested, 0.4% active. AID 624288; calls by dose curve; cell line not stated here;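 further: intracellular cAMP measured with PDE inhibitor Ro 20-1724 present during compound exposure; potency means the concentration at half of the fitted maximal effect; on the % scale 0 is the no-effect control and ±100 the full control effect; nearly all actives have a fitted effect of over 65% in size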
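HTRF cAMP read-out (cAMP-d2 plus anti-cAMP antibody-K in lysis buffer, 30 min RT). Before lysis, cells are exposed to compounds with […] for 30 min at 37C in DPBS containing Ca/Mg, BSA and Tween 20.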
An asterisk follows results filed as active; ? = inconclusive; nt = no result given; [ ] = remark or other dose. The list is not random: actives were taken first. Their share in the collection is about 1.6%.

SMILES	RXFP1 ag	Giardia kill	Coupling enz	RXFP1 antag	gsp agonist	gsp antagonist
CCN(CC)CC1CCN(c2ncc3ncnc(Nc4ccc(F)c(Cl)c4)c3n2)CC1	nt	nt	1.0	nt	nt	nt
C[C@@H]1CN(C(=O)c2nc3ccc(Cl)cn3c2CN2CCc3sccc3C2)C[C@H](C)O1	4.0%	8.5	-9.5	-2.3	?	-2.2%
Cn1nccc1C(=O)NCc1ccc2c(c1)CCN2C(=O)c1ccc(F)cc1	2.7%	nt	nt	-73.4*	nt	nt
CCCCCCn1c(SCCCC)nc2c1c(=O)[nH]c(=O)n2C	0.1%	-6.4	-1.8	-15.6	-31.8%	15.1%
Cc1ccc(C(=O)N/N=C\c2ccc([N+](=O)[O-])o2)cn1	4.3%	?	-15.5	-14.2	8.91µM*	-5.3%
CC(=O)N=Cc1c(C)c(C#N)c(=O)n(C)c1O	4.8%	-9.2	-51.4*	-8.1	18.5%	-1.9%
Cc1ccsc1C1C(C#N)=C(N)N(N(C)C)C2=C1C(=O)CCC2 (stereo not given)	-0.5%	-13.9	-43.8*	6.2	-5.1%[15.4 µM]	-35.8%
COc1cccc(N2CCN(c3ncnc4c3[nH]c3ccc(F)cc34)CC2C)c1 (stereo not given)	5.4%	19.9	0.8	-69.1*	-17.1%	3.55µM*
CN(C)c1ccc(NC(=O)CSCc2nc3c(nnn3Cc3ccc(F)cc3)c(=O)[nH]2)cc1	0.6%	-2.0	-36.5*	15.5	1.7%	?
COc1cccc(CNc2ncc(Br)cc2Br)c1O	3.0%	18.0	-0.7	-78.0*	-38.4%	-7.6%
C[C@H]1Cc2c(COc3ccccc3)nc3c(c2CO1)CN(S(=O)(=O)c1ccc(Cl)c2nonc12)CC3	nt	nt	-3.5	nt	nt	nt
COc1ccc(/C=C(/NC(=O)c2ccccc2)C(=O)N/N=C/c2cccs2)cc1OC	0.9%	-3.6	2.8	11.0	-8.5%	0.0%
Cc1ccc(C(=O)N(CCCN(C)C)c2nc3ccc(Cl)cc3s2)cc1C	0.1%	22.2	-0.2	-100.0*	0.9%[15.4 µM]	9.2%
CCOC(=O)C1CCN(C(=O)c2cc(COc3ccc(OC)c4ccccc34)on2)CC1	0.1%	10.1	-37.2*	-7.0	-77.2%	-2.1%
O=C(COC(=O)c1ccc(Br)o1)Nc1ccc2c(c1)OCCO2	nt	-9.6	nt	-2.7	2.5%	-13.9%
CC(C)/C(C=O)=C(/NC1CCCCC1)c1ccccc1	nt	17.3	nt	-63.0*	0.1%[15.4 µM]	-10.0%
Cc1ccc(Nc2nc(NCc3ccco3)nc3nccnc23)c(C)c1	nt	6.9	nt	nt	nt	nt
COc1ccc(NC(=O)CSc2nnc(Cc3cccs3)n2-c2ccc(C)cc2)cc1	0.8%	-10.0	0.7	-2.0	-46.4%	31.6µM*
CCC(C)(C)C1CCc2c(sc(NC(=O)c3ccccc3C(=O)O)c2C#N)C1 (stereo not given)	0.2%	-5.8	3.0	-69.3*	3.5%	?
COc1ccc(N2CCC(CNC(=O)Nc3ccc(OC)cc3OC)C2)cc1 (stereo not given)	-4.4%	4.0	-30.6*	3.1	-3.2%	-20.0%
CCOc1ccc(S(=O)(=O)N(CC)CC)cc1NC(=O)CSCc1c(C)noc1C	16.8%	-3.4	nt	10.1	10µM*	0.6%
O=C(NCCn1cc(SCc2ccc(F)cc2)c2ccccc21)c1c(F)cccc1F	-0.1%	-22.3	-38.8*	-1.3	-34.2%	?
CC(=O)Nc1cc2nn(-c3ccccc3)nc2cc1Cl	2.9%	5.5	1.7	-3.9	23.9%	-33.8%
O=C(CN(CC1CCCO1)C(=O)CNS(=O)(=O)c1ccc(Cl)cc1)NC1CCCCC1 (stereo not given)	1.8%	-3.8	2.5	13.4	-0.9%[15.4 µM]	9.9%
Cc1ccc(CNC(=O)c2ccc3c(c2)NC(=O)C(N2CCOCC2)S3)cc1 (stereo not given)	0.5%	43.2	-6.6	-61.7*	10.9%[15.4 µM]	-7.4%
O=C(/C=C/c1ccccc1[N+](=O)[O-])c1ccccc1Br	-0.4%	22.0	3.1	-71.8*	-24.5%[15.4 µM]	nt
O=S(=O)(Nc1cc(Br)cc2cccnc12)c1cccc2ccccc12	nt	-6.1	nt	nt	nt	nt
CCOc1cc(/C=N/NC(=O)c2ccncc2)ccc1OC(=O)c1ccccc1	-0.7%	-0.7	1.0	-25.0	0.1%	-12.3%
N#Cc1cc2ccc(N3CCOCC3)cc2cc1C#N	16.3%	-4.0	-42.7*	18.0	?	-11.2%
